Anaer choline gr: inhibitors of anaerobic choline-dependent gram-negative bacterial growth; hit rate 0.2% among 55,000; AID 1963822; Gram-negative bacterium anaerobic choline minimal medium, absorbance growth; active compounds read low; calls only; call rule not given here
* marks the source's active call; other numbers are inactive results; i = inactive; + = active, no number. This excerpt belongs to a sample that is enriched for hits.

SMILES	Anaer choline gr
CCCCCCCCCCCCCCCCOC[C@H](COP(=O)([O-])OCC[N+](C)(C)C)OC(C)=O	i
O=[N+]([O-])/C=C/c1ccc2c(c1)OCO2	i
Clc1ccc(C(OCCN2CCCCC2)c2ccccc2)cc1 (stereo not drawn)	i
CN(C)c1ccc(C2SCC(=O)Nc3c2c(-c2ccccc2)nn3-c2ccccc2)cc1 (stereo not drawn)	i
O=C(Cc1ccccc1)N1CCN(Cc2cc(=O)n3nc(-c4ccccc4F)sc3n2)CC1	i
O=C(COc1ccccc1)N1CCN(CCc2ccccn2)CC1	i
COCCCNC(=O)N1CCC2(C1)C(=O)Nc1ccc(OC)cc12 (stereo not drawn)	i
O=C(Cc1ccccc1)N1CCN(CCc2ccccn2)CC1	i
O=[N+]([O-])C=Cc1ccc2c(c1)OCO2	+
CCCCCCCCCCCCCCCCOC[C@@H](COP(=O)([O-])OCC[N+](C)(C)C)OC(C)=O	+

High-throughput results: PubChem, ICCB-Longwood Screening Facility, Harvard Medical School
